Sfp PPTase inh – blocks B. subtilis Sfp PPTase activity; AID 1490; Q9F4F7; hit rate 3.5% among 310,000; Biochemical Sfp PPTase activity, qHTS; Potency, µM, without a hit: largest response in the series, negative = inhibition, usual class: inhibitors;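 note: the enzyme is Sfp with the accession as filed and its product quenches rhodamine fluorescence; 0% = enzyme reaction without inhibitor and -100% = no enzyme wells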
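Fluorescence-quenching assay: 15 nM Sfp-PPTase preincubated 15 min at room temperature with compound, then 5 uM rhodamine-CoA and 12.5 uM BHQ-2-labelled YbbR peptide added. Fluorescence (ex 525/em 598 nm) read at start and after 30 min; difference gives rate.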
BAZ2B block – blocks human BAZ2B. Q9UIF8. AlphaScreen BAZ2B-H3K14Ac peptide displacement. Potency, µM (titrated, usually from 114 µM), for the others: top-dose activity change, negative = inhibition, most hits filed as inhibitors. hit rate 4.4% among 360,000. AID 504333; note: % is set by controls: 0 for no effect and ±100 for the full control effect; nearly all actives have a fitted effect of over 60% in size
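Inhibition is scored as reduced AlphaScreen emission. The BAZ2B/b-H3(5-23)K14Ac complex (50 nM each) in PBS pH 7.4, 0.01% Tween-20 meets compound (up to 110 uM) for 30 min at RT before bead addition.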
L3MBTL1 inh – blocks human L3MBTL1. AlphaScreen L3MBTL1–H3K9me1 peptide binding. Potency, µM (series often up to 57.1 µM), for the others: at the top dose activity, negative = inhibition, most hits filed as inhibitors. hit rate 0.66% among 230,000. AID 485360. Q9Y468; note: % is set by controls: 0 for no effect and ±100 for the full control effect; nearly all actives have a fitted effect of over 60% in size
Target sequence (Q9Y468 whole entry, looked up): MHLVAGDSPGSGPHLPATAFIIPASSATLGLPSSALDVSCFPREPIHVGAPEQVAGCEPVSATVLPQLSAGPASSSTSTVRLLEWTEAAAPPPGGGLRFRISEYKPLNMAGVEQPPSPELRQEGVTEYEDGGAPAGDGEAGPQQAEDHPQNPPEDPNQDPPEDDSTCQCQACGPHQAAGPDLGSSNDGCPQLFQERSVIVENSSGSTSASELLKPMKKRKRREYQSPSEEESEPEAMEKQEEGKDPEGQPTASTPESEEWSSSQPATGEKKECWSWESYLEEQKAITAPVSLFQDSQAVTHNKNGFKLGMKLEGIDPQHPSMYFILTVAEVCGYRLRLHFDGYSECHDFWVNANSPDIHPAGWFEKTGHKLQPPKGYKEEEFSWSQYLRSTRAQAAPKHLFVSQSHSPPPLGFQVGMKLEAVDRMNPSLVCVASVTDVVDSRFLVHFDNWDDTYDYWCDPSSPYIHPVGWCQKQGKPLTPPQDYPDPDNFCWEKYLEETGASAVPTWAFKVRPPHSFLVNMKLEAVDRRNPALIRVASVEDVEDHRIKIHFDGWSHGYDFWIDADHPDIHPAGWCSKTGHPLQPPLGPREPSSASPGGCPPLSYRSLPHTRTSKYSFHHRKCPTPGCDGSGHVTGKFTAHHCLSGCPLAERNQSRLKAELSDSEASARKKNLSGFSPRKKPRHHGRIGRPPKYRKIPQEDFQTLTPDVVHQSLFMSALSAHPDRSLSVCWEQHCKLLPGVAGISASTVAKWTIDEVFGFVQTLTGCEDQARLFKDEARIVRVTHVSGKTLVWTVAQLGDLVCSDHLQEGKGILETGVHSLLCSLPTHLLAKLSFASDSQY
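L3MBTL1 50 nM + b-AHA-H3(1-15)K9me1 75 nM, 30 min RT; compound added, 30 min RT; streptavidin donor/Ni-chelate acceptor beads 10 ug/mL each final, 30 min RT dark; AlphaScreen read.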
JMJD2A Tudor inh – inhibitors of human JMJD2A Tudor domain; O75164; AlphaScreen JMJD2A-Tudor / H3K4me3 peptide binding; Potency, µM (doses to about 114 µM), without a hit: at the highest dose activity change, negative = inhibition, hits mostly inhibitors; hit rate 4.4% among 390,000; note: % is set by controls: 0 for no effect and ±100 for the full control effect; nearly all actives have a fitted effect of over 50% in size
G9a block – G9a (human) methyltransferase inhibition | AID 504332 | Q96KQ7 | G9a H3K9 monomethylation, AlphaScreen, 2 h | Potency, µM (titrated, usually from 102 µM), without a hit: at the highest dose activity, negative = inhibition, usual class: inhibitors | hit rate 8.8% among 350,000; note: % is set by controls: 0 for no effect and ±100 for the full control effect; nearly all actives have a fitted effect of over 75% in size
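G9a (20 nM) was preincubated 15 min with compound, then reacted 2 h at room temperature with 500 nM biotin-H3K9 peptide and 20 µM SAM. Monomethyl-H3K9 detected by AlphaScreen using anti-H3K9me1 antibody.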
HP1b chromo inh – HP1-beta chromodomain-methylated histone interaction inhibition. hit rate 0.56% among 390,000. AID 540317. AlphaScreen HP1-beta / biotin-H3K9me3 peptide binding. Potency, µM (doses to about 114 µM), inactives show at the top dose activity change, negative = inhibition, hits mostly inhibitors. P83916; note: nearly all actives have a fitted effect of over 70% in size
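HP1-beta protein (50 nM final) preincubated 30 min at room temperature with biotinylated H3(1-18)K9me3 peptide (50 nM) in PBS pH 7.4, 0.01% Tween-20, then compound added for 30 min. AlphaScreen streptavidin donor/nickel chelate acceptor beads (10 ug/mL final), 30 min dark, luminescence read.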
Starred values were filed as active, the others as inactive; ? = inconclusive; · = no result given; [ ] = remark or other dose. A selection: hits, their analogues and other compounds. The true share with any hit is near 12%. Calls come from the whole dose curve; as a rule, active = well fitted curve in the direction sought with a large enough effect; inconclusive = small, poorly fitted or top-dose-only effect, or another doubt; inactive = no such curve, though single readings can be large; an effect the other way counts as inactive or inconclusive. Potency is the fitted concentration of half-maximal effect.

SMILES	Sfp PPTase inh	BAZ2B block	L3MBTL1 inh	JMJD2A Tudor inh	G9a block	HP1b chromo inh
CC(C)(C)OC(=O)N[C@@H](Cc1ccccc1)c1nnc(S(=O)(=O)Cc2cccc(F)c2)o1	7.94µM*	-0.1%	-6.2%	-6.6%	35.5µM*	76.7%
COc1ccnc(CSC(N)=Nc2cccc(C(F)(F)F)c2)c1	?	35.5µM*	?	20µM*	44.7µM*	?
Cc1c(Cl)cccc1NC(=O)Cn1nnc(-c2nc(-c3ccccc3)no2)c1N	·	-6.8%	·	16.2%	6.5%[59 µM]	39.3%
CC(=O)N1CCCc2cc(S(=O)(=O)N3CCC(C(=O)NCCC(C)C)CC3)ccc21	·	7.0%	·	-3.2%	12.8%[59 µM]	12.2%[57 µM]
S=C(NCc1ccccc1)NCc1ccc(CNC(=S)NCc2ccccc2)cc1	8.6%	-6.2%	-4.5%	-26.8%	1.8%[59 µM]	-2.0%
COC(=O)CN1C(=O)S/C(=C/c2ccc(N3CCCCC3)o2)C1=O	7.08µM*	44.7µM*	-23.6%	35.5µM*	26.8%[0.501 µM]	?
COCCn1c(=O)[nH]c2cc(C(=O)Nc3cc(OC)c(OC)c(OC)c3)ccc2c1=O	8.1%	-2.9%	·	-15.7%	18.7%	-20.9%
CCCOC(=O)C(=O)NNc1ccccc1	-18.1%	6.5%	·	3.0%	39.8µM*	22.7%
Cc1cc(/C=N/NC(=O)c2c(Br)cnn2C)c(C)n1-c1cccc(Br)c1	2.5%	28.2µM*	?	?	?	?
CCc1ccc(S(=O)(=O)ON2C(=O)c3ccccc3C2=O)cc1	17.8µM*	?	0.9%[11.4 µM]	50.1µM*	?	35.5µM*
O=C(NNc1ccc(F)cc1F)C1CCC1	18.7%	1.9%	10.7%	-6.4%	17.8µM*	22.6%
Cc1ccc2c(c1)S/C(=C/c1ccc[n+](C)c1)N2CCO	-6.5%	-35.0%	·	25.1µM*	14.1µM*	9.0%
COc1ccc(C(CC(=O)Nc2ccc(C(C)=O)cc2)N2Cc3ccccc3C2=O)cc1 (stereo not given)	·	-17.5%	·	-9.7%	-26.7%[59 µM]	17.7%
CN(C)c1ncc2nc(-c3ccccc3)c(=O)n(CCC#N)c2n1	2.0%	·	·	·	1.7%[0.501 µM]	·
Cn1c(NC(=O)/C=C/c2ccco2)cc(=O)n(C)c1=O	56.2µM*	-2.3%	-2.3%	-5.2%	?	32.6%
CCOCCCn1c(SCc2nc3sc(C(=O)O)c(C)c3c(=O)[nH]2)nnc1-c1ccc(Cl)cc1	-2.7%	-35.4%	-14.7%	?	20µM*	37.2%
O=c1cc(-c2ccc(Cl)cc2)oc(=O)[nH]1	14.0%	-2.6%	-2.0%	-13.3%	33.4%[59 µM]	31.7%
CC(CNCCCn1ccc(NC(=O)OCc2ccccc2)nc1=O)c1ccccc1 (stereo not given)	·	·	·	-14.5%	·	27.9%
COc1ccc(N2CCN(c3c(S(=O)(=O)c4ccccc4)cnc4ccc(OC)cc34)CC2)cc1	12.4%	?	?	?	8.91µM*	?
COc1ccc(CCN(C)C(=O)C2CCN(Cc3cccc(OC)c3OC)CC2)cc1OC	-27.5%	?	11.4%	3.16µM*	·	-16.2%
O=C(Nc1cccc(-c2csc(Nc3ccccc3)n2)c1)c1cc([N+](=O)[O-])cc(C(F)(F)F)c1	7.1%	-11.6%	-1.8%	-35.2%	50.1µM*	15.7%
Cc1cc2[nH]c(=S)[nH]c2cc1C	35.5µM*	-7.4%	-9.5%	?	1.78µM*	39.8µM*
COc1ccc(OCC(=O)NC(=S)Nc2ccc(N3CCOCC3)c(Cl)c2)cc1	-26.2%	?	·	-25.0%	?	-18.3%
CCN(C(=O)C1CCN(S(=O)(=O)c2c(C)noc2/C=C/c2ccc(C)cc2)CC1)c1cccc(C)c1	·	-1.4%	·	-9.3%	4.1%[59 µM]	23.5%[57 µM]
COc1ccc(CN2CCN(Cc3ccc(C(F)(F)F)cc3)CC2)cc1	-29.6%	25.1µM*	-4.5%	7.94µM*	7.08µM*	?
SMILES	Sfp PPTase inh	BAZ2B block	L3MBTL1 inh	JMJD2A Tudor inh	G9a block	HP1b chromo inh
O=C(Nc1nnc(SCC(=O)N2CCOCC2)s1)C1CC(=O)N(c2ccccc2)C1 (stereo not given)	10.0%	-8.0%	·	-4.9%	26.5%[59 µM]	45.5%
O=C(NCCCN1CCc2ccccc2C1)C1CCN(S(=O)(=O)N2CCCC2)CC1	-9.3%	50.1µM*	6.9%	-25.0%	26.8%[0.501 µM]	16.5%
COc1cccc(-c2sc3ccc(OC)cc3c2-c2ccc(OCCN3CCCC3)cc2)c1	·	·	-3.6%	56.2µM*	·	?
Cc1ccc(NC(=O)CSCC(=O)Nc2cccc(S(=O)(=O)N3CCCCCC3)c2)cc1	·	-7.4%	-6.7%	-27.7%	6.7%[12.7 µM]	23.2%
CNc1nc(Cl)nc2c1ncn2CC(COC(=O)C(C)(C)C)COC(=O)C(C)(C)C	16.8%	·	·	·	·	·
COC(=O)c1cc(NC(=O)c2cccc(C(F)(F)F)c2)c(=O)oc1C/C=N/OCc1cccc(Cl)c1Cl	0.0%	-6.2%	·	-21.2%[11.4 µM]	39.8µM*	-20.9%
COc1cccc(-n2cc(C(=O)Nc3cccc(C(F)(F)F)c3)c3ccccc3c2=O)c1	·	?	·	-31.2%	?	24.7%
O=C(CC(Nc1ccccc1Cl)C(=O)OCC(=O)c1cccs1)c1ccccc1 (stereo not given)	44.7µM*	-3.6%	-5.3%	-8.4%	10µM*	51.1%
COc1cc(/C=C2\SC(=S)N(NC(=O)c3ccccc3O)C2=O)ccc1O	-18.8%	28.2µM*	·	20µM*	-28.8%[2.33 µM]	?
Cc1ccc(/C=C2\SC(=S)N(/N=C/c3cc([N+](=O)[O-])ccc3O)C2=O)o1	25.1µM*	11.2µM*	·	56.2µM*	6.31µM*	44.7µM*
CCCOc1ccc(Oc2nc(NCC(C)C)nc(N(C)C)n2)nn1	·	1.6%	·	0.0%	-1.2%[59 µM]	37.5%
O=C1c2ccccc2C(=O)C1c1cc2ccccc2cn1	·	·	·	-23.4%	·	65.0%
C[n+]1cccc(CNC(=O)/C=N/O)c1	-2.5%	56.2µM*	4.0%	?	39.8µM*	9.9%
S=c1[nH]nc(CSc2nc3ccccc3s2)n1Cc1ccccc1	7.1%	-2.5%	·	?	3.16µM*	31.5%
O=C(NCC1CCCO1)c1ccc(NS(=O)(=O)c2cccs2)cc1 (stereo not given)	?	-34.0%	-7.1%	?	35.5µM*	10.4%
O=C(N/N=C/c1ccc(N2CCOCC2)cc1)c1ccc(O)cc1	0.0%	-9.2%	1.9%	-7.1%	·	43.8%
CC(C)=C1C(=O)NN(c2ccc(F)c(Cl)c2)C1=O	16.9%	?	-18.0%	-29.1%	·	0.8%
COc1cc(C=NO)nc(-c2ccccn2)c1	·	·	·	14.1µM*	·	39.8%
Oc1ccc(N=Nc2n[nH]c(-c3ccccc3)n2)cc1	17.5%	?	-9.2%	?	3.16µM*	-8.6%
CC(=O)N(\C=C/C=C/C=C1\Sc2ccccc2C1=O)c1ccccc1	-32.9%	7.08µM*	·	7.94µM*	10µM*	12.6µM*
COc1ccc(NS(=O)(=O)NC(=O)c2c(C)n(C)c3ccccc23)cc1	-1.6%	-13.3%[57.1 µM]	·	-22.3%	39.8µM*	35.5%

From PubChem
